Source: PubChem
Pemphigus Ab inh: inhibitors of pemphigus antibody binding to human desmoglein-3; binding (percent of control), % at 10 µM; 310,000 tested, 0.48% active; P32926; DSG3-coupled beads, scFv-anti-DSG3-GFP binding, flow cytometry; active compounds read low;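 active means binding more than 3 SD below its plate's average and above zero; inconclusive means below that plate limit but binding exactly zero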;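 further: hits lower antibody fragment binding to DSG3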
Target sequence (P32926 whole entry, looked up, the tested form may be a part): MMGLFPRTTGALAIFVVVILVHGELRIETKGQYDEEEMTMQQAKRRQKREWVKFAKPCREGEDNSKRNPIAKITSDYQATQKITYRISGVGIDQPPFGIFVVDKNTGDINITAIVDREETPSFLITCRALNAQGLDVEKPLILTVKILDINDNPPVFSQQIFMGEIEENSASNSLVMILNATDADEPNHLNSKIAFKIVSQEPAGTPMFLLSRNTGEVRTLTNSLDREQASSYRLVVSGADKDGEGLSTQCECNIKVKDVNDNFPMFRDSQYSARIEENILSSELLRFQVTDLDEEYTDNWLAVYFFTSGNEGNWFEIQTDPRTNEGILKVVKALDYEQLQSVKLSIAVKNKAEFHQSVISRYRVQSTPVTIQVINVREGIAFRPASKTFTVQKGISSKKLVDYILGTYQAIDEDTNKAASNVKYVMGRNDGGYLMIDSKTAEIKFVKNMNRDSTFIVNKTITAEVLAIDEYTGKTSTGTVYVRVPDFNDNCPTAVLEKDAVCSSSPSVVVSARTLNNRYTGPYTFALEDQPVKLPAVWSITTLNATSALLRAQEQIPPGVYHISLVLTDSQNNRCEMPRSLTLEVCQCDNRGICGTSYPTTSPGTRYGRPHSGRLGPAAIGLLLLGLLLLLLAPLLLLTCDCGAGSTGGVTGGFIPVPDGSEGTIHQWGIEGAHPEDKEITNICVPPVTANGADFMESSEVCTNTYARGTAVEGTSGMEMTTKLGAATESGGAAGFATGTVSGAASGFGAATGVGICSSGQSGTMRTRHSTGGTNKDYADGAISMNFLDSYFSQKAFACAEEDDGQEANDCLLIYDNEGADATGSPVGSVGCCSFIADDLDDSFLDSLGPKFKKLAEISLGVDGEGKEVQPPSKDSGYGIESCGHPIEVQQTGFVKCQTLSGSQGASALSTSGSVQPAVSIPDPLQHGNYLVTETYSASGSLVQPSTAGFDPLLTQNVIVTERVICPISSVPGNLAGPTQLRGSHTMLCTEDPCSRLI
proKLK7 act: proKLK7 (human) activation, primary screen. P49862. purified proKLK7, EDANS-DABCYL substrate fluorescence; 100% is mature enzyme control, 0% vehicle. activation, % at 7 µM. 370,000 tested, 0.9% active. AID 652039;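 active means activation above the mean of all tested compounds plus 3 SD, computed per campaign excluding outliers beyond control limits, cut at about 13% in these data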
MPTP inh: inhibitors of mitochondrial permeability transition pore; isolated mouse mitochondria, Ca2+ swelling absorbance, 30 min; 360,000 tested, 1.4% active; AID 602449; inhibition, % at 10 µM;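 active means inhibition of 50% or more, scaled per plate between neutral and stimulator controls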;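 further: 0% = DMSO wells given calcium and 100% = 1 mM EGTA wells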
rCAG RNA binder: binds r(CAG) RNA repeats; inhibition, % at 3 µM; r(CAG) RNA repeat, TO-PRO-1 dye displacement fluorescence; 370,000 tested, 1.3% active;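 active means inhibition above the plate cutoff, the mean of all test compounds on that plate plus 3 SD, cut at about 35% in these data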;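 further: 0% = DMSO alone and 100% = 100 µM mitoxantrone as full dye displacement; higher means more dye released from RNA so lower well fluorescence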
ADAM10 inh: ADAM10 inhibition, QFRET primary screen. O14672. recombinant ADAM10, EDANS/DABCYL FRET peptide cleavage, 3 h. inhibition, % at 7 µM. 370,000 tested, 0.62% active. AID 720582;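 active means inhibition above a per-campaign cutoff equal to the mean of compounds falling between control-based bounds plus 3 SD, cut at about 20% in these data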;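 further: 0% = DMSO wells while the 100% control is not disclosed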
ADAM17 inh: inhibitors of human ADAM17; recombinant ADAM17, EDANS/DABCYL FRET peptide cleavage; inhibition, % at 6.95 µM; 370,000 tested, 0.83% active;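 active means inhibition above the mean of compounds lying between control limits plus 3 SD, set per campaign, cut at about 8.5% in these data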;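 further: 0% = DMSO-only wells as the low control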
rCAG binder conf: r(CAG) RNA repeat binding, confirmation | shares compounds with rCAG RNA binder | TO-PRO-1 dye displacement fluorescence | inhibition, % at 3 µM | 4,300 tested, 70% active;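 active means inhibition above a per-plate cutoff, the mean inhibition of sample wells plus 3 SD, cut at about 35% in these data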;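 further: loss of TO-PRO-1 fluorescence as compound displaces dye from 1x1 AA loop RNA; 0% = DMSO only wells and 100% = 100 µM mitoxantrone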
dCAG dye counter: counter-screen for rCAG RNA binders: DNA CAG dye complex inhibitors; shares compounds with rCAG RNA binder; d(CAG) DNA oligo TO-PRO-1 dye displacement, fluorescence; inhibition, % at 3 µM; 4,300 tested, 94% active; AID 652068;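 active means inhibition above its plate's cutoff, the mean test-well inhibition plus 3 SD, cut at about 4.8% in these data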;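 further: 0% = DNA dye mix with DMSO and 100% = 100 µM mitoxantrone; hits displace the dye from DNA and so lower well fluorescence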
DNA CAG DR: disrupts DNA CAG TO-PRO-1 complex in dose response | shares compounds with rCAG RNA binder | DNA CAG/GTC duplex TO-PRO-1 dye displacement fluorescence | IC50, µM | 250 tested, 20% active | AID 686960; in the data active means IC50 below about 10 µM
An asterisk follows results filed as active; i = inactive; ? = inconclusive; / = no result shown. Most compounds without a hit are left out; they make up all but 4.7% or so of the library.

SMILES	Pemphigus Ab inh	proKLK7 act	MPTP inh	rCAG RNA binder	ADAM10 inh	ADAM17 inh	rCAG binder conf	dCAG dye counter	others
C/C(=N\NC(=O)c1cccc(S(=O)(=O)Nc2ccccc2Cl)c1)c1ccc(-n2ccnc2)cc1	99	0	1	40*	11	3	45*	14*
Cc1cc(C)cc(N(CC(=O)Nc2ccc(C)cc2Cl)S(=O)(=O)c2c(C)[nH]c(=O)[nH]c2=O)c1	101	0	-2	40*	2	-5	54*	17*
CCCn1c(NC(=O)c2ccc(F)cc2)nc2ccccc21	115	0	-1	-3	-1	-2	/	/
CCOC(=O)C1=C(C)N=c2s/c(=C\c3cccc(OCC(=O)O)c3)c(=O)n2C1c1ccccc1 (centres undefined)	92	1	0	76*	8	0	75*	36*
COc1c2ccoc2c(OC[C@@H](O)C(C)(C)O)c2oc(=O)ccc12	105	0	-1	5	-29	-6	/	/
CCCNC(=O)Nc1ccc(C)cc1C	88	-1	1	0	1	-9	/	/
N#C/C(=C\c1ccc(C(=O)O)cc1)S(=O)(=O)c1cc(Br)ccc1Br	115	0	3	55*	-1	-1	12	1
Cc1cc(C(C)(C)C)cc(C)c1S(=O)(=O)N1CCN(C(=O)c2cc([N+](=O)[O-])c[nH]c2=O)CC1	98	0	1	35*	12	3	54*	18*
COc1cc(/C=C2\SC(=S)N(C(Cc3ccccc3)C(=O)O)C2=O)ccc1O (centres undefined)	93	1	8	45*	-4	-2	34	7.9*
CC(=O)c1ccc(OC2(C)CCN(Cc3ccc4c(c3)OCCO4)C2)cc1 (centres undefined)	/	0	0	-2	-10	-5	/	/
CC(C)C(=O)Nc1c(C(=O)N2CCN(c3ncccn3)CC2)oc2ccccc12	/	0	2	-5	-6	-1	/	/
CCCCn1cnc2c(c(-c3ccccc3)c(-c3ccccc3)n2Cc2ccco2)c1=N	110	0	3	18	-8	-3	/	/
Cc1nc2c(C(=O)NCCc3ccccc3Cl)c[nH]n2c(=O)c1Cl	140	0	4	71*	-15	-4	74*	33*	DNA CAG DR=4.5*
CCCc1cc(=O)oc2cc(C)cc(OCC(=O)NC(Cc3ccc(Cl)cc3)C(=O)O)c12 (centres undefined)	103	6	0	45*	i	-151	47*	10*	DNA CAG DR=>30
CCN(CC)S(=O)(=O)c1cccc(C(=O)N/N=C/c2ccc(O)c(O)c2O)c1	/	0	1	53*	2	3	55*	24*
COc1ccc(C(=O)NCCSCc2ccccc2Cl)cc1OC	120	0	1	80*	3	1	3	0
COc1ccc(Cc2c(-c3cccc(Cl)c3)nc3c(C)cc(Br)cn23)c(C)c1	/	0	0	10	-5	4	/	/
O=[N+]([O-])c1ccc2nc(-c3ccncc3)[nH]c2c1	109	0	3	2	3	-1	/	/
CCOc1ccc(NC(=O)CN2CCCN(c3ccc(OC)cc3)CC2)cc1	/	0	/	0	-1	2	/	/
CCOC(=O)C1=C(C(=O)OCC)C2N(Cc3ccc(Br)cc3)c3ccccc3[C@@]23C[C@@H](C(=O)OC)N(S(=O)(=O)c2ccc(OC)cc2)C3=N1 (some centres undefined)	/	0	/	8	-11	-5	/	/
Fc1cccc(Nc2nc(N3CCOCC3)nc(N3CCOCC3)n2)c1	94	0	0	-8	1	-3	/	/
O=C(CN1c2ccccc2Sc2ccccc21)N/N=C/c1ccc(Cl)cc1Cl	105	0	-1	-1	5	-3	/	/
O=C(O)c1[nH]c2ccc(Cl)cc2c1CCN1C(=O)c2ccccc2C1=O	98	1	0	50*	8	5	26	6.3*
Cc1ccccc1C(=O)N(C)[C@H]1C[C@H]2c3[nH]c4c(-c5ccc6c(c5)OCO6)cccc4c3CCN2C(=O)[C@H]1[C@H](C)O	/	1	/	3	-7	-4	/	/
COc1cc(/C=C(/C#N)C(=O)Nc2ccccc2)c(Br)cc1OCc1ccc(C(=O)O)cc1	94	0	4	46*	-8	-9	73*	35*
SMILES	Pemphigus Ab inh	proKLK7 act	MPTP inh	rCAG RNA binder	ADAM10 inh	ADAM17 inh	rCAG binder conf	dCAG dye counter	others
COC(=O)c1cc2c(c3c4cc(OC)ccc4n(S(=O)(=O)c4ccc(OC)cc4)c13)C(=O)N(Cc1ccc(C(F)(F)F)cc1)C2	/	1	/	13	-9	-2	/	/
O=C(O)c1cccc(CSc2nc(-c3ccccc3)cc(C(F)(F)F)n2)c1	108	0	-2	62*	9	0	48*	14*
Cc1noc(NS(=O)(=O)c2ccc(N/C=C\C(=O)c3cccc4ccccc34)cc2)c1C	101	0	0	72*	-1	1	81*	46*
C[C@@H]1C=CCCO[C@]12C(=O)N(Cc1ccccc1C(F)(F)F)c1ccccc12	/	0	/	-4	-14	-4	/	/
Cc1oc(/N=C/c2ccccc2)c(C#N)c1C	89	1	-1	-4	-13	-2	/	/
Cc1c(/C=C2\SC(=Nc3cccc(C(=O)O)c3)NC2=O)c2ccccc2n1C	93	0	4	45*	3	-6	40*	15*
CCOC(=O)Cc1csc(NC(=O)CSc2nc(-c3ccccc3)c(C#N)c(=O)[nH]2)n1	105	-1	-2	64*	8	1	57*	20*
COC(=O)C1=CN(C2CC2)C=C(C(=O)OC)C1c1ccc(C(=O)OC)cc1	/	3	0	2	-473	-99	/	/
O=C(Nc1ccc(Cl)c(S(=O)(=O)Nc2ccccc2Cl)c1)c1cccs1	103	0	12	48*	14	3	29	11*
Cc1sc(NC(=O)c2sc3nc4c(C)cccc4cc3c2N)c(C#N)c1C	94	-1	30	68*	-26	-8	60*	32*
